Source: PubChem BioAssay
For some assays here: Entries with a potency or affinity are not part of this list. Calls of active or inactive are those of the source. Unless noted, how the calls were made is not given here.

Legend:
[1] = antimalarial activity against Dd2 strain (AID 2302;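 active means growth inhibition above 50% at the single 2 µM test dose, taken to imply half-maximal potency below 2 µM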;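 further: 0% = DMSO untreated growth and 100% = chloroquine plus artemisinin killed control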); details: P. falciparum Dd2 in RBCs, LDH growth readout, 72 h; at 2 µM; active compounds read high
[2] = human hepatoma cell viability loss – ATP luminescence, cytotoxicity control for P. falciparum antimalarial project, primary screen (AID 2303;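 active means inhibition above 50%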;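 further: 0% = DMSO wells and 100% = digitonin-killed cells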); details: HepG2 viability, 24-48 h, at 10 µM, active compounds read high
[3] = target: L-lactate dehydrogenase (Plasmodium falciparum (isolate CDC / Honduras)) (UniProt Q27743); experiment: PfLDH activity inhibition – cell lysate, 3D7 strain, counter-screen for P. falciparum growth inhibition project (AID 2304);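 further: 0% = vehicle and 100% = reference inhibitor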; details: P. falciparum 3D7 crude extract, LDH APAD/NBT absorbance; at 2 µM; active compounds read high
Chain of L-lactate dehydrogenase (Plasmodium falciparum (isolate CDC / Honduras)) (Q27743 whole entry, looked up): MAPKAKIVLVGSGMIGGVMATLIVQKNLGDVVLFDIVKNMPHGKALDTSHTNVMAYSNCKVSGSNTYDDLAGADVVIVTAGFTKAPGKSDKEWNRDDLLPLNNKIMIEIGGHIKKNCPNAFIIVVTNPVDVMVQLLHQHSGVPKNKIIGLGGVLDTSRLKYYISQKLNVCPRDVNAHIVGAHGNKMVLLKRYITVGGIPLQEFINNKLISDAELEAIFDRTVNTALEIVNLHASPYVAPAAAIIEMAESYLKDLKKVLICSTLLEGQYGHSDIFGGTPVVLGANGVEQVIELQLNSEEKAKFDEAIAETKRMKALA

[4] = inhibition of 3D7 malaria parasite growth – strain 3D7 (AID 2306);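 further: 0% = DMSO wells and 100% = chloroquine plus artemisinin control wells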; details: P. falciparum 3D7 erythrocytic growth, LDH absorbance, 72 h; at 2 µM; active compounds read high
[5] = target: Calcium-dependent protein kinase 1 (Plasmodium falciparum (isolate 3D7)) (UniProt P62344); experiment: PfCDPK1 kinase inhibitors, biochemical, TCAMS library (AID 1159585; cut-off not given, nearly all actives have IC50 up to about 0.98 µM;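 further: inhibitors leave more ATP so luminescence rises with inhibition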); details: recombinant PfCDPK1, Kinase-Glo ATP depletion luminescence
Chain of Calcium-dependent protein kinase 1 (Plasmodium falciparum (isolate 3D7)) (P62344 whole entry, looked up): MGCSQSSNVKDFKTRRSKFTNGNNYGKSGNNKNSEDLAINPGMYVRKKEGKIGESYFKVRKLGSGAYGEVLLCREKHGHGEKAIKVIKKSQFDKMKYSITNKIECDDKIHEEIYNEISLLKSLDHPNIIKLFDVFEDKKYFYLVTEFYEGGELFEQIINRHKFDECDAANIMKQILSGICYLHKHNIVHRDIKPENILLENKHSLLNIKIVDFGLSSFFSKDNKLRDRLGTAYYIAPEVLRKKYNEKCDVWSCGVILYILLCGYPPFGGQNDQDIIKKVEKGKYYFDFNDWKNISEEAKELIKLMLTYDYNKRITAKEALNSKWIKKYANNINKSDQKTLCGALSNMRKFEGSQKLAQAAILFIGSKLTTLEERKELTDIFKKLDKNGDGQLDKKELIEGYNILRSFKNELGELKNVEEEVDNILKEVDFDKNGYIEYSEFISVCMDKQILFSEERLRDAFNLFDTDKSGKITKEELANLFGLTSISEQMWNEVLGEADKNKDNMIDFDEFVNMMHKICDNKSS

[6] = target: Plasmodium falciparum protein kinase 6 (PK6, PF3D7_1337100) (UniProt Q8IDW1); experiment: PfPK6 kinase inhibitors, biochemical, TCAMS library (AID 1159586); details: recombinant PfPK6, Kinase-Glo ATP depletion luminescence
Chain of Plasmodium falciparum protein kinase 6 (PK6, PF3D7_1337100) (Q8IDW1 1-305): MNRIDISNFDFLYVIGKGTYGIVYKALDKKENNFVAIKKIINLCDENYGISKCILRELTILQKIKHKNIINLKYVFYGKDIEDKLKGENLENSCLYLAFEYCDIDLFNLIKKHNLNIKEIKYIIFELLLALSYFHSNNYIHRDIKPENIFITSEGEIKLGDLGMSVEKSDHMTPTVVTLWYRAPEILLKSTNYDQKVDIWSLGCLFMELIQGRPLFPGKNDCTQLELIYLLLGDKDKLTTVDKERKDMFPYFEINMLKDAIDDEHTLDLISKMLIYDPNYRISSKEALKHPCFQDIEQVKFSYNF

[7] = target: Protein kinase 7 (PK7), Plasmodium falciparum 3D7 (PF3D7_0213400) (UniProt Q7YTF7); experiment: inhibition of Plasmodium PK7 catalytic activity – biochemical, TCAMS antimalarial set, Kinase-Glo luminescence (AID 1159587); details: recombinant PfPK7, Kinase-Glo ATP depletion luminescence
Chain of Protein kinase 7 (PK7), Plasmodium falciparum 3D7 (PF3D7_0213400) (Q7YTF7 1-343): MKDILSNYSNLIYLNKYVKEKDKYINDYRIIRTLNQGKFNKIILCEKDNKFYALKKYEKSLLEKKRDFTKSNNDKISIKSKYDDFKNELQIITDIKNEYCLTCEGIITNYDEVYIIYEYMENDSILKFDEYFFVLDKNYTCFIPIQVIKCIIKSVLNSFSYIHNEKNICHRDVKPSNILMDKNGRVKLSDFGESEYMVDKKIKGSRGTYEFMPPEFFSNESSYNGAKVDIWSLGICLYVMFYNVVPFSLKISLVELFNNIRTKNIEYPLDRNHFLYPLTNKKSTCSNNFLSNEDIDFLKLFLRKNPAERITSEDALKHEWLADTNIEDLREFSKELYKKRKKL

[8] = target: Calcium-dependent protein kinase 4 (Plasmodium falciparum (isolate 3D7)) (UniProt Q8IBS5); experiment: PfCDPK4 kinase inhibitors, biochemical, TCAMS library (AID 1159588; cut-off not given, nearly all actives have IC50 up to about 0.91 µM); details: recombinant PfCDPK4, Kinase-Glo ATP depletion luminescence
Chain of Calcium-dependent protein kinase 4 (Plasmodium falciparum (isolate 3D7)) (Q8IBS5 whole entry, looked up): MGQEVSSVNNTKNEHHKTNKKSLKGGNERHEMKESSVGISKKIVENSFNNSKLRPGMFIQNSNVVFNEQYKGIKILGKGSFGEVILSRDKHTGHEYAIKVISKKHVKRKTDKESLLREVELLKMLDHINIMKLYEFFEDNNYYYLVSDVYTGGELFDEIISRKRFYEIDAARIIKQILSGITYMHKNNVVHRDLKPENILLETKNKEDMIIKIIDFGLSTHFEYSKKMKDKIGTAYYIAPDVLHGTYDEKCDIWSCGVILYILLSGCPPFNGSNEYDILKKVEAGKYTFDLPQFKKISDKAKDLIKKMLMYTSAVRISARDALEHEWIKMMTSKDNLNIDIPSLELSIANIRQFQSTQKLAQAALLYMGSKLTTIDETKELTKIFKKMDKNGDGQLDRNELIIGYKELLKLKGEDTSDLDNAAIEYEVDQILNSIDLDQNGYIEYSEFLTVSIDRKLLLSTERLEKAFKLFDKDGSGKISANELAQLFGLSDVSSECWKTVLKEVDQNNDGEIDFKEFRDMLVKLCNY

O=C(C1CC1)N1c2ccccc2CCc2ccccc21
active: growth inhibition [1] 57% | growth inhibition [4] 98%
inactive: inhibition [2] 40% | inhibition [3] 1% | outcome [5] | outcome [6] | outcome [7] | outcome [8]

CN1CCC[C@@H](Oc2cc3c(cc2Br)CCN3C(=O)Nc2ccc(-c3ccncc3)c(Cl)c2)C1
active: growth inhibition [1] 64% | growth inhibition [4] 99%
inactive: inhibition [2] 26% | inhibition [3] -7% | outcome [5] | outcome [6] | outcome [7] | outcome [8]

CCN(CC)CCN(Cc1ccc(-c2ccc(C(F)(F)F)cc2)cc1)C(=O)Cn1c(CCc2cccc(F)c2F)nc(=O)c2ccc(C)cc21
inactive: inhibition [2] 39% | inhibition [3] -2% | outcome [5] | outcome [6] | outcome [7] | outcome [8]
active: growth inhibition [1] 58% | growth inhibition [4] 99%

Cc1c(-c2cccc(NC(=O)C(C)(C)Oc3ccc(Cl)cc3)c2)nc2ncccn12
active: growth inhibition [1] 95% | growth inhibition [4] 98%
inactive: inhibition [2] 0% | inhibition [3] -3% | outcome [5] | outcome [6] | outcome [7] | outcome [8]

COc1cc2nc(N3CCC(CNC(=O)c4ccc(-c5ccc(C(=O)N(C)C)cc5O)cc4)CC3)nc(N)c2cc1OC
inactive: inhibition [2] 2% | inhibition [3] 3% | outcome [5] | outcome [6] | outcome [7] | outcome [8]
active: growth inhibition [1] 90% | growth inhibition [4] 101%

O=[N+]([O-])c1cccc(CNC2CCN(Cc3ccc(Cl)c(Cl)c3)CC2)c1
active: growth inhibition [1] 71% | growth inhibition [4] 100%
inactive: inhibition [2] 5% | inhibition [3] 3% | outcome [5] | outcome [6] | outcome [7] | outcome [8]

Clc1ccc(-c2csc3ncnc(Cl)c23)cc1
inactive: inhibition [2] -3% | inhibition [3] -6% | outcome [5] | outcome [6] | outcome [7] | outcome [8]
active: growth inhibition [1] 95% | growth inhibition [4] 94%

Cc1cc(N[C@@H](Cc2ccccc2)C(=O)NCc2cccc(F)c2)nc(Nc2ccccc2)n1
inactive: inhibition [2] 20% | inhibition [3] 5% | outcome [5] | outcome [6] | outcome [7] | outcome [8]
active: growth inhibition [1] 92% | growth inhibition [4] 100%

CC1(C)[C@H]2CC[C@@H](CNc3nc(NCC(=O)Nc4ccc5ccccc5c4)nc(N4CCC(N5CCCC5)CC4)n3)[C@@H]1C2
active: growth inhibition [4] 93%
inactive: growth inhibition [1] 20% | inhibition [2] 6% | inhibition [3] -5% | outcome [5] | outcome [6] | outcome [7] | outcome [8]

Cc1cc2nc(-c3ccc(/C=C/C(=O)NCCc4ccccc4)cc3)[nH]c2cc1C
active: growth inhibition [4] 98%
inactive: growth inhibition [1] 13% | inhibition [2] 3% | inhibition [3] 1% | outcome [5] | outcome [6] | outcome [7] | outcome [8]
